This is an account of results in the supplement of paper PMC9950053.

Common to all, as to conditions: 10 µM; exposure time: 3 h pre-incubation + 3 h imaging
Assay [1] has as its system Danio rerio larvae (5 dpf). Briefly: startle (activity period 16 minus period 15, 20-s interval sound) minus DMSO control (percentage points); higher = stronger startle response than DMSO larvae. The method, boiled down: (§1)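 Wild-type 5 dpf zebrafish larvae were exposed to compounds at 10 µM final for 3 h before and 3 h during imaging at 28.5 °C. Larvae were imaged every 6 s and tracked by Z-LaP Tracker. Detections below 0.5 probability and larvae moving under 1% of the time were excluded. Each behavioural measure is the group mean (n = 48) minus the DMSO control mean (n = 844), in percentage points.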

In assay [2] the test system is Danio rerio larvae (5 dpf). In words: combined optomotor response (time in upper well half, down vs up moving lines, periods 7-14) minus DMSO control (percentage points); higher = stronger optomotor response than DMSO larvae.
Assay [3] concerns Danio rerio larvae (5 dpf). Briefly: combined upward orientation toward moving lines (periods 7-14) minus DMSO control (percentage points); higher = more orientation with moving lines than DMSO larvae. The method, boiled down: as §1
In assay [4] the test system is Danio rerio larvae (5 dpf). Briefly: habituation (activity change first vs second 5 min of 1-s interval sound, period 17) minus DMSO control (percentage points); higher = larger habituation measure than DMSO larvae. The method, boiled down: as §1
The subject of assay [5] is Danio rerio larvae (5 dpf). In words: excitability (activity period 17 minus period 16, 1-s interval sound) minus DMSO control (percentage points); higher = more acoustic excitability than DMSO larvae. The method, boiled down:
as §1

Assay [6] has as its system Danio rerio larvae (5 dpf). Briefly: 1-h baseline activity (% time moving, periods 1-6) minus DMSO control (percentage points); higher = more locomotor activity than DMSO larvae. Summed up: as §1

The structures appear in SMILES notation. Structures can show the parent of a compound that is named as a salt.

Consider `COc1ccc(-c2ccc3cc(C(=O)O)ccc3c2)cc1C12CC3CC(CC(C3)C1)C2` [Adapalene], for which the startle in assay [1] was -0.788. Moreover, in assay [2], the combined optomotor response worked out at 0.129.
For the compound `COc1c(C)c2c(c(O)c1C/C=C(\C)CCC(=O)O)C(=O)OC2` [Mycophenolic acid], the “combined upward orientation toward moving lines” value in assay [3] was -0.977. The habituation in assay [4] was found to be 1.82. Further, in assay [2], the combined optomotor response turned out to be 7.6.
Turning to `CN1CCN2c3ncccc3Cc3ccccc3C2C1` (stereo unspecified) [Mirtazapine], in assay [5], the excitability was 4.38. In addition, the “combined upward orientation toward moving lines” value in assay [3] is -11.4.
As to `CC1CNc2c(cccc2S(=O)(=O)N[C@@H](CCCNC(=N)N)C(=O)N2CC[C@@H](C)C[C@@H]2C(=O)O)C1` (stereo partly specified) [Argatroban], the startle in assay [1] was 2.82. Also, in assay [2], the combined optomotor response was determined as 3.86.
Take `C[C@@H](O[C@H]1OCCN(Cc2n[nH]c(=O)[nH]2)[C@H]1c1ccc(F)cc1)c1cc(C(F)(F)F)cc(C(F)(F)F)c1` [Aprepitant]: the 1-h baseline activity in assay [6] was -8.77. For the same compound, the startle in assay [1] is -6.24. The excitability in assay [5] worked out at 8.09. In assay [2], the combined optomotor response amounted to 4.63.
In the case of `C=C1[C@H](CO)[C@@H](O)C[C@@H]1n1cnc2c(=O)[nH]c(N)nc21` [Entecavir], the “combined upward orientation toward moving lines” value in assay [3] is -3.62. In addition, in assay [2], the combined optomotor response was determined as 3.44.
Take `CC(C)(C(=O)c1cccnc1)c1cccnc1` [Metyrapone]: in assay [3], the “combined upward orientation toward moving lines” value is -5.62. For the same compound, in assay [2], the combined optomotor response was -5.86.
Consider `CC(C)(C)NC(=O)[C@@H]1C[C@@H]2CCCC[C@@H]2CN1C[C@@H](O)[C@H](Cc1ccccc1)NC(=O)[C@H](CC(N)=O)NC(=O)c1ccc2ccccc2n1` [Saquinavir mesylate], for which the startle in assay [1] is 0.811. Further, in assay [4], the habituation was -0.527. Further, in assay [2], the combined optomotor response was -2.96.
As for `COc1cc(Nc2c(C#N)cnc3cc(OCCCN4CCN(C)CC4)c(OC)cc23)c(Cl)cc1Cl` [Bosutinib], the startle in assay [1] was -0.373. Also, the combined optomotor response in assay [2] came out at 0.386.
For `CC(C)[C@H]1CC[C@H](C(=O)N[C@H](Cc2ccccc2)C(=O)O)CC1` [Nateglinide], the “combined upward orientation toward moving lines” value in assay [3] is -0.86. Also, in assay [2], the combined optomotor response was found to be 3.95.
For the compound `COc1cc2ncnc(Nc3ccc(F)c(Cl)c3)c2cc1OCCCN1CCOCC1` [Iressa], in assay [1], the startle was -1.42. Also, the combined optomotor response in assay [2] stood at 5.72.
For the compound `NS(=O)(=O)c1cc(C(=O)O)c(NCc2ccco2)cc1Cl` [Furosemide], the “combined upward orientation toward moving lines” value in assay [3] was -2.41.
With `O=c1[nH]c(=O)n([C@H]2C[C@H](O)[C@@H](CO)O2)cc1C(F)(F)F` [Trifluorothymidine], the startle in assay [1] was found to be 1.59. Besides, the combined optomotor response in assay [2] came to 5.31.
Take `Cn1nnc2c(C(N)=O)ncn2c1=O` [Temozolomide]: the startle in assay [1] stood at 2.78. Also, in assay [3], the “combined upward orientation toward moving lines” value is -6.36. Also, the habituation in assay [4] is 4.81. For the same compound, the combined optomotor response in assay [2] amounted to 5.41.
As to `CCC(=O)O[C@]1(C(=O)SCF)[C@H](C)C[C@H]2[C@@H]3C[C@H](F)C4=CC(=O)C=C[C@]4(C)[C@@]3(F)[C@@H](O)C[C@@]21C` [Fluticasone propionate], the startle in assay [1] was -2.41. Further, the excitability in assay [5] was 3.16. The combined optomotor response in assay [2] was found to be 2.4.
Regarding `CN(C)CC/C=C1/c2ccccc2COc2ccc(CC(=O)O)cc21` [Olopatadine hydrochloride], the “combined upward orientation toward moving lines” value in assay [3] is -3.54. Further, in assay [2], the combined optomotor response was found to be 8.84.
The matching figures for `COc1ccc(Cl)cc1C(=O)NCCc1ccc(S(=O)(=O)NC(=O)NC2CCCCC2)cc1` [Glibenclamide]: -10.9 and 1.3.
Turning to `O=C(O)c1cc(/N=N/c2ccc(S(=O)(=O)Nc3ccccn3)cc2)ccc1O` [Sulfasalazine], the “combined upward orientation toward moving lines” value in assay [3] was -3.42. Further, the combined optomotor response in assay [2] was 1.33.
Turning to `C[C@]12CCC(=O)C=C1CC[C@@H]1[C@@H]2[C@@H](O)C[C@@]2(C)[C@H]1CC[C@]2(O)C(=O)CO` [Hydrocortisone], the “combined upward orientation toward moving lines” value in assay [3] came out at 0.758. In addition, the combined optomotor response in assay [2] was determined as 4.58.
For `Cc1c(-c2ccc(O)cc2)n(Cc2ccc(OCCN3CCCCCC3)cc2)c2ccc(O)cc12` [Bazedoxifene acetate], in assay [1], the startle was -3.07. Moreover, the habituation in assay [4] worked out at 0.95. In addition, the combined optomotor response in assay [2] was -0.163.
Consider `CN(C)CCc1c[nH]c2ccc(Cn3cncn3)cc12` [Rizatriptan benzoate], for which, in assay [1], the startle came out at 4.04. Also, in assay [2], the combined optomotor response came to 6.97.
`C[C@H](Cc1cc2c(c(C(N)=O)c1)N(CCCO)CC2)NCCOc1ccccc1OCC(F)(F)F` [Silodosin]: the 1-h baseline activity in assay [6] was -3.52. Besides, the startle in assay [1] was determined as 2.61. For the same compound, in assay [4], the habituation is 7.86. Besides, the combined optomotor response in assay [2] was determined as 9.04.
With `Nc1nc(Cl)nc2c1ncn2[C@@H]1O[C@H](CO)[C@@H](O)[C@@H]1F` [Clofarabine], the startle in assay [1] is 5.12. The combined optomotor response in assay [2] was found to be 4.66.
As to `Cc1ccsc1C(=CCCN1CCC[C@@H](C(=O)O)C1)c1sccc1C` [Tiagabine hydrochloride], the “combined upward orientation toward moving lines” value in assay [3] came to 13.4. The habituation in assay [4] was found to be 6.37. The combined optomotor response in assay [2] worked out at 8.29.
As to `CC(=O)S[C@@H]1CC2=CC(=O)CC[C@]2(C)[C@H]2CC[C@@]3(C)[C@@H](CC[C@@]34CCC(=O)O4)[C@H]12` [Spironolactone], the “combined upward orientation toward moving lines” value in assay [3] was -2.59. The combined optomotor response in assay [2] was determined as 0.523.
`CC(=O)NC[C@H]1CN(c2ccc(N3CCOCC3)c(F)c2)C(=O)O1` [Linezolid]: in assay [1], the startle was 2.73. Further, the combined optomotor response in assay [2] came to 6.27.
In the case of `Cc1cn([C@H]2C=C[C@@H](CO)O2)c(=O)[nH]c1=O` [Stavudine], the “combined upward orientation toward moving lines” value in assay [3] was -0.971. In assay [2], the combined optomotor response was found to be 7.54.
Turning to `CC(C)C(=O)OCC(=O)[C@@]12O[C@H](C3CCCCC3)O[C@@H]1C[C@H]1[C@@H]3CCC4=CC(=O)C=C[C@]4(C)[C@H]3[C@@H](O)C[C@@]12C` [Ciclesonide], in assay [3], the “combined upward orientation toward moving lines” value was -8.95. For the same compound, the combined optomotor response in assay [2] was found to be 1.14.
